We go through twelve molecules from PubChem BioAssay (NCI).

Assay [1] is described as follows: NCI Yeast Anticancer Drug Screen. Data for the rad50 strain (AID 155).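 Note: 0% = growth of vehicle-only cultures of the same strain.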 Conditions: S. cerevisiae rad50 strain growth inhibition, stronger effect = higher value. In outline:
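Relative growth inhibition (compound vs vehicle) was measured in yeast with a defined repair-gene alteration.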

Assay [2] is described as follows: NCI Yeast Anticancer Drug Screen. Data for the mec2-1 strain (AID 157). Conditions: S. cerevisiae mec2-1 strain, stronger effect = higher value. The method, boiled down: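 Readout is yeast growth inhibition, normalised to vehicle-treated controls, in the mec2-1 strain exposed to compound.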
Assay [3] in a line: NCI Yeast Anticancer Drug Screen. Data for the sgs1 mgt1 strain (AID 161).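 Note: 0% = growth of cultures given vehicle only.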 As to conditions: S. cerevisiae sgs1 mgt1 strain, stronger effect = higher value. In outline: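 This yeast growth screen uses a strain with defined DNA-repair lesions; compound-treated growth is compared with vehicle-treated growth.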
Assay [4] is described as follows: NCI Yeast Anticancer Drug Screen. Data for the bub3 strain (AID 167). As to conditions: S. cerevisiae bub3 mutant strain, stronger effect = higher value. The method, boiled down:
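Screening used yeast with an engineered genetic alteration affecting cell cycle control. Compound-exposed cultures were compared with vehicle cultures, and reduced growth was taken as inhibition.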

A short description of assay [5]: NCI Yeast Anticancer Drug Screen. Data for the mlh1 rad18 strain (AID 175). Conditions: S. cerevisiae mlh1 rad18 strain growth inhibition, stronger effect = higher value. The method, boiled down:
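Test agents were incubated with a yeast strain of defined genotype (DNA damage repair defect). Inhibition of growth was derived by comparison with vehicle-exposed cultures.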

The nature of assay [6]: NCI Yeast Anticancer Drug Screen. Data for the cln2 rad14 strain (AID 165).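 Note: 0% = growth equal to vehicle treated cultures.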 As to conditions: S. cerevisiae cln2 rad14 strain, stronger effect = higher value. The method, boiled down: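 Relative to vehicle controls, growth inhibition of compound-treated cln2 rad14 yeast was recorded.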
Where [7] appears, read: at 5.0 µM (retest, dose inferred, filed as 0.5).
Where [8] appears, read: at 50.0 µM (retest, dose inferred, filed as 5.0).

Compounds without any hit were thinned out: in the full panel of roughly 79,000, 15% have a hit. Unmarked numbers belong to inactive results. The source made the active and inactive calls. Cut-off read from the data, not from the text of the source: active = growth inhibition above about 70%; inactive = the rest.

In the case of `CC(=O)[O-].O=C([CH-]C(=O)c1ccccc1)c1ccccc1.O=C([CH-]C(=O)c1ccccc1)c1ccccc1.[Dy+3]`, the growth inhibition in assay [1] (setting [7]) was 44%; in assay [1] (setting [8]) it was 99% (active); in assay [1] (at 50.0 µM), 91.5% (active); in assay [2] (setting [7]), 35%; in assay [2] (setting [8]), 99% (active); in assay [2] (at 50.0 µM) it was 93.2% (active). In addition, the growth inhibition is 44% in assay [3] (setting [7]); 100% (active) in assay [3] (setting [8]); 93.4% (active) in assay [3] (at 50.0 µM); 57% in assay [4] (setting [7]); 96% (active) in assay [4] (setting [8]); 92.1% (active) in assay [4] (at 50.0 µM). Moreover, the growth inhibition in assay [5] (setting [7]) was 50%; in assay [5] (setting [8]), 98% (active); in assay [5] (at 50.0 µM), 91.3% (active).

Take `COC(CNS(=O)(=O)c1ccccc1)[CH2][Hg][O]C(C)=O` (centres undefined): the growth inhibition in assay [1] (setting [7]) was 1%; in assay [1] (setting [8]), -1%; in assay [1] (at 50.0 µM), 99.5% (active); in assay [2] (setting [7]), -3%; in assay [2] (setting [8]) it was 13%; in assay [2] (at 50.0 µM), 98.8% (active). Moreover, the growth inhibition in assay [3] (setting [7]) is -5%; in assay [3] (setting [8]), 19%; in assay [3] (at 50.0 µM), 99.2% (active); in assay [4] (setting [7]), 2%; in assay [4] (setting [8]), 4%; in assay [4] (at 50.0 µM) it was 99.2% (active). Moreover, the growth inhibition in assay [5] (setting [7]) was -2%; in assay [5] (setting [8]), 11%; in assay [5] (at 50.0 µM), 99.2% (active).

On to `O=C([CH-]C(=O)c1ccccc1)c1ccccc1.O=C([CH-]C(=O)c1ccccc1)c1ccccc1.O=C([CH-]C(=O)c1ccccc1)c1ccccc1.[Cl-].[Hf+4]`, for which the growth inhibition was 38% in assay [1] (setting [7]); 95% (active) in assay [1] (setting [8]); 88% (active) in assay [1] (at 50.0 µM); 37% in assay [2] (setting [7]); 96% (active) in assay [2] (setting [8]); 90.2% (active) in assay [2] (at 50.0 µM). Moreover, the growth inhibition in assay [3] (setting [7]) is 50%; in assay [3] (setting [8]) it was 95% (active); in assay [3] (at 50.0 µM), 91.8% (active); in assay [4] (setting [7]), 64%; in assay [4] (setting [8]), 95% (active); in assay [4] (at 50.0 µM) it was 90.8% (active). The figures for the growth inhibition in assay [5] (setting [7]), in assay [5] (setting [8]) and in assay [5] (at 50.0 µM) were 46%, 94% (active) and 87.9% (active), respectively.

As to `O=C([CH-]C(=O)c1ccccc1)c1ccccc1.O=C([CH-]C(=O)c1ccccc1)c1ccccc1.O=C([CH-]C(=O)c1ccccc1)c1ccccc1.[Cl-].[Zr+4]`, the growth inhibition was 36% in assay [1] (setting [7]); 89% (active) in assay [1] (setting [8]); 87.5% (active) in assay [1] (at 50.0 µM); 38% in assay [2] (setting [7]); 83% (active) in assay [2] (setting [8]); 67.3% in assay [2] (at 50.0 µM). For the same molecule, the growth inhibition in assay [3] (setting [7]) is 45%; in assay [3] (setting [8]) it was 93% (active); in assay [3] (at 50.0 µM), 86.7% (active); in assay [5] (setting [7]), 29%; in assay [5] (setting [8]), 93% (active); in assay [5] (at 50.0 µM) it was 87.8% (active).

For `CC(C)c1cc([N+](=O)[O-])cc([N+](=O)[O-])c1O`, the growth inhibition in assay [1] (setting [7]) is 9%; in assay [1] (setting [8]), 88% (active); in assay [1] (at 50.0 µM), 82.4% (active); in assay [2] (setting [7]), -20%; in assay [2] (setting [8]), 90% (active); in assay [2] (at 50.0 µM) it was 62.1%. In addition, the growth inhibition in assay [3] (setting [7]) is 1%; in assay [3] (setting [8]) it was 87% (active); in assay [3] (at 50.0 µM) it was 86.1% (active); in assay [6] (setting [7]), 8%; in assay [6] (setting [8]) it was 82% (active); in assay [6] (at 50.0 µM), 58%. In addition, the growth inhibition was 6% in assay [5] (setting [7]), 90% (active) in assay [5] (setting [8]) and 80.7% (active) in assay [5] (at 50.0 µM).

Take `Cc1ccc(C(=O)C2C(c3ccccc3)N2C2CCCCC2)cc1` (centres undefined): the growth inhibition in assay [1] (setting [7]) is 0%; in assay [1] (setting [8]), 95% (active); in assay [1] (at 50.0 µM), 11.1%; in assay [2] (setting [7]), -8%; in assay [2] (setting [8]) it was 88% (active); in assay [2] (at 50.0 µM), 7.95%. The growth inhibition in assay [3] (setting [7]) is -1%; in assay [3] (setting [8]), 89% (active); in assay [3] (at 50.0 µM), 57.5%; in assay [4] (setting [7]), -8%; in assay [4] (setting [8]) it was 85% (active); in assay [4] (at 50.0 µM), 19.8%. Further, the growth inhibition is 2% in assay [5] (setting [7]), 92% (active) in assay [5] (setting [8]) and 71.6% (active) in assay [5] (at 50.0 µM).

Consider `Sc1ccccc1.[Ag]`, for which the growth inhibition in assay [1] (setting [7]) was 27%; in assay [1] (setting [8]), 97% (active); in assay [1] (at 50.0 µM), 98.5% (active); in assay [2] (setting [7]), 58%; in assay [2] (setting [8]) it was 99% (active); in assay [2] (at 50.0 µM) it was 98.8% (active). Moreover, the growth inhibition in assay [6] (setting [7]) was 20%; in assay [6] (setting [8]), 97% (active); in assay [6] (at 50.0 µM) it was 98.1% (active); in assay [4] (setting [7]) it was 56%; in assay [4] (setting [8]), 97% (active); in assay [4] (at 50.0 µM), 97.9% (active). Besides, the growth inhibition is 49% in assay [5] (setting [7]), 97% (active) in assay [5] (setting [8]) and 98.3% (active) in assay [5] (at 50.0 µM).

In the case of `O=C(CC(=O)c1ccccc1)c1ccccc1.O=C(CC(=O)c1ccccc1)c1ccccc1.O=C(CC(=O)c1ccccc1)c1ccccc1.[Al]`, the growth inhibition in assay [1] (setting [7]) is 2%; in assay [1] (setting [8]), -3%; in assay [1] (at 50.0 µM) it was 19.7%; in assay [2] (setting [7]), 5%; in assay [2] (setting [8]) it was 4%; in assay [2] (at 50.0 µM) it was 86.4% (active). Further, the growth inhibition in assay [3] (setting [7]) is 5%; in assay [3] (setting [8]), 2%; in assay [3] (at 50.0 µM), 43.6%; in assay [4] (setting [7]), 4%; in assay [4] (setting [8]), 3%; in assay [4] (at 50.0 µM), 6.55%. Besides, the growth inhibition in assay [5] (setting [7]) is 0%; in assay [5] (setting [8]) it was 0%; in assay [5] (at 50.0 µM), 20.4%.

As for `[Cl][Pt][Cl].c1ccc([AsH](CC[AsH](c2ccccc2)c2ccccc2)c2ccccc2)cc1`, the growth inhibition in assay [1] (setting [7]) is 99% (active); in assay [1] (setting [8]) it was 99% (active); in assay [1] (at 50.0 µM), 98.8% (active); in assay [2] (setting [7]) it was 99% (active); in assay [2] (setting [8]), 99% (active); in assay [2] (at 50.0 µM) it was 99.4% (active). The growth inhibition in assay [3] (setting [7]) was 99% (active); in assay [3] (setting [8]), 99% (active); in assay [3] (at 50.0 µM) it was 98.8% (active); in assay [6] (setting [7]), 98% (active); in assay [6] (setting [8]) it was 98% (active); in assay [6] (at 50.0 µM) it was 98.6% (active). The growth inhibition in assay [5] (setting [7]) is 99% (active); in assay [5] (setting [8]), 99% (active); in assay [5] (at 50.0 µM), 99.2% (active).

Regarding `N#Cc1cc([N+](=O)[O-])c(Cl)c([N+](=O)[O-])c1Cl`, the growth inhibition in assay [1] (setting [7]) is 50%; in assay [1] (setting [8]), 98% (active); in assay [1] (at 50.0 µM), 92.6% (active); in assay [2] (setting [7]), 61%; in assay [2] (setting [8]), 99% (active); in assay [2] (at 50.0 µM), 93.2% (active). The growth inhibition in assay [3] (setting [7]) is 100% (active); in assay [3] (setting [8]), 98% (active); in assay [6] (setting [7]), 70% (active); in assay [6] (setting [8]), 97% (active); in assay [4] (setting [7]) it was 99% (active); in assay [4] (setting [8]), 96% (active). The growth inhibition is 41% in assay [5] (setting [7]), 99% (active) in assay [5] (setting [8]) and 92.1% (active) in assay [5] (at 50.0 µM).

For `CCOC(=O)CNC(=O)C1C2c3ccccc3C(c3ccccc32)C1C(=O)O` (centres undefined), the growth inhibition was 3% in assay [1] (setting [7]); 38% in assay [1] (setting [8]); 90.3% (active) in assay [1] (at 50.0 µM); 3% in assay [2] (setting [7]); 40% in assay [2] (setting [8]); 95.4% (active) in assay [2] (at 50.0 µM). In addition, the growth inhibition in assay [6] (setting [7]) was 1%; in assay [6] (setting [8]), 25%; in assay [6] (at 50.0 µM), 95.9% (active); in assay [4] (setting [7]), 1%; in assay [4] (setting [8]), 45%; in assay [4] (at 50.0 µM), 94% (active). In addition, the results for the growth inhibition in assay [5] (setting [7]), in assay [5] (setting [8]) and in assay [5] (at 50.0 µM) were -1%, 32% and 98.5% (active), respectively.

On to `CCOC(=O)C(c1ccsc1)P(=O)(OCC)OCC` (centres undefined), for which the growth inhibition was 11% in assay [1] (setting [7]); 60% in assay [1] (setting [8]); 69.2% in assay [1] (at 50.0 µM); 12% in assay [3] (setting [7]); 53% in assay [3] (setting [8]); 60.6% in assay [3] (at 50.0 µM). Moreover, the growth inhibition in assay [6] (setting [7]) was 19%; in assay [6] (setting [8]), 68%; in assay [6] (at 50.0 µM), 57%; in assay [4] (setting [7]), 8%; in assay [4] (setting [8]), 87% (active); in assay [4] (at 50.0 µM), 67.3%.
